The text below walks through data of PubChem BioAssay (NCATS).

Assay [1] is described as follows: qHTS drug screen for cell cycle checkpoint inhibitors in PARPi-resistant BRCA-mutant ovarian cancer cell lines. (AID 1963452; calls by dose curve). The settings on record: PEO1/OlaR viability, CellTiter-Glo luminescence, 96 h, stronger effect = lower value. The procedure, abridged:
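PEO1, PEO4 and PEO1/OlaR ovarian cancer cells, 600 per well, exposed 96 h at 37C to a dilution series. Viability read by CellTiter-Glo luminescence, normalized to DMSO and empty wells; activity summarized as Z-AUC.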
Background: qHTS replaces the single test concentration by a dilution series.

A short description of assay [2]: qHTS profiling for inhibitors of Plasmodium falciparum proliferation (AID 504749). Also: nearly all actives have a fitted effect of over 60% in size. Also: potency is read from the fitted curve at half-maximal effect.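 As to activity, negative = inhibition: 0% = DMSO vehicle and full inhibition = artemisinin control.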 The settings on record: P. falciparum in erythrocytes, SYBR Green DNA, 72 h. The method, boiled down: (§1)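 P. falciparum-infected erythrocytes (0.3% parasitemia, 2.5% hematocrit final) were exposed to compounds for 72 h at 37 C in 5% CO2, then lysed with SYBR Green buffer overnight at room temperature; parasite DNA fluorescence was normalized to artemisinin and DMSO controls.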

Assay [3] has as its system 3D7. The description is as above. The settings on record: P. falciparum in erythrocytes, SYBR Green DNA, 72 h; series mostly up to 28.7 µM. The method, boiled down: as §1
The test system of assay [4] is 7G8. The description is as above. The settings on record: P. falciparum in erythrocytes, SYBR Green DNA, 72 h; series mostly up to 28.7 µM. The method, boiled down:
as §1

Assay [5] has as its system AA1029. The description is as above. The settings on record: P. falciparum in erythrocytes, SYBR Green DNA, 72 h; series mostly up to 28.7 µM. The method, boiled down: as §1
Assay [6] concerns AS120. Described as above. The settings on record: P. falciparum in erythrocytes, SYBR Green DNA, 72 h; series mostly up to 28.7 µM. The method, boiled down: as §1
The test system of assay [7] is ATS189. Described as above. Conditions: P. falciparum in erythrocytes, SYBR Green DNA, 72 h; series mostly up to 28.7 µM. The method, boiled down: as §1
The subject of assay [8] is ATS95. The description is as above. Conditions: P. falciparum in erythrocytes, SYBR Green DNA, 72 h; series mostly up to 28.7 µM. The procedure, abridged:
as §1

For assay [9], the system named is C2A. The description is as above. Conditions: P. falciparum in erythrocytes, SYBR Green DNA, 72 h; series mostly up to 28.7 µM. The method, boiled down:
as §1

Assay [10] can be described thus: qHTS for identification of novel therapeutic agents for treatment of microphthalmiaassociated transcription factor (MiT) renal cell carcinoma (RCC) (AID 1963991). The settings on record: CellTiter-Glo, 48 h, stronger effect = lower value. The procedure, abridged: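 Three TFE3-fusion RCC lines (UOK109, UOK124, UOK145), 500 cells/well in complete medium, were treated with MIPE 4.0 compounds for 48 hours at 37 C. Viability was by CellTiter-Glo luminescence, normalized to DMSO (100%) and empty wells (0%); curves fitted over 11 concentrations.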

Setting [11] is: measured here: PEO1 parental Z-AUC.
[12] abbreviates: at 28.7 µM (top of the series), parasite line A.
The mark [13] stands for this setting: at 28.7 µM (top of the series), parasite line B.

Each structure is given as a SMILES string. Inconclusive results are not listed. Calls of active or inactive are those of the source. Unless noted, calls follow the shape of the dose curve; as a rule, active = well fitted inhibition curve with a large enough effect; inconclusive = small, poorly fitted or top-dose-only effect; inactive = flat fitted curve, though single readings scatter.

Take `Cc1cc(SCc2sc(-c3ccc(C(F)(F)F)c(F)c3)nc2C)ccc1OCC(=O)O`: the Z-AUC was -0.925 (inactive) in assay [1], -0.906 in assay [1] (setting [11]) and -0.303 in assay [1] (measured here: PEO4 Z-AUC).

For `NN=C(N)N`, the Z-AUC in assay [1] is 0.673 (inactive); in assay [1] (setting [11]) it was 0.529; in assay [1] (measured here: PEO4 Z-AUC) it was 0.584. The activity, negative = inhibition in assay [2] (setting [12]) was -1.43% (inactive); in assay [2] (setting [13]), 11.2% (inactive). Besides, the Potency result in assay [3], in assay [4], in [5], in [6], in assay [7] and in assay [8] was “inactive” throughout. Further, in [9], the Potency result was “inactive”.

`COC[C@@H](NC(C)=O)C(=O)NCc1ccccc1`: the Z-AUC in assay [1] is -0.757 (inactive); in assay [1] (setting [11]), 0.116; in [1] (measured here: PEO4 Z-AUC) it was -0.684.

Take `C#CCN(C)[C@H](C)Cc1ccccc1`: the Z-AUC in [1] is 0.853 (inactive); in assay [1] (setting [11]) it was 0.381; in assay [1] (measured here: PEO4 Z-AUC), 0.551.

For `COc1ccc(C(=O)c2c(C)n(CCN3CCOCC3)c3ccccc23)cc1`, the Z-AUC is 0.0561 (inactive) in assay [1], -0.45 in assay [1] (setting [11]) and -1.01 in assay [1] (measured here: PEO4 Z-AUC). Moreover, the z-score amounted to 0.603 in assay [10] (TFE3-RCC UOK109 viability, measured here: UOK109 Z-AUC); 0.604 in assay [10] (TFE3-RCC viability, measured here: UOK124 Z-AUC); 0.655 in assay [10] (TFE3-RCC viability, measured here: UOK145 Z-AUC). Besides, the activity, negative = inhibition in assay [2] (setting [12]) was -0.832% (inactive); in [2] (setting [13]), 8.06% (inactive). The Potency entry in assay [3], in assay [5], in assay [6], in assay [7], in assay [8] and in assay [9] was “inactive” throughout. In addition, the Potency in assay [4] is 12.6 µM (active).

Regarding `CC(C)CC(N(C)C)C1(c2ccc(Cl)cc2)CCC1` (stereo not drawn), the Z-AUC in assay [1] is 0.505 (inactive); in [1] (setting [11]), 0.684; in assay [1] (measured here: PEO4 Z-AUC), 0.647. The values for the activity, negative = inhibition in [2] (setting [12]) and in assay [2] (setting [13]) were 6.97% (inactive) and 4.99% (inactive), respectively. For the same compound, the Potency entry in assay [3], in [4], in assay [5], in assay [6], in assay [7] and in [8] was “inactive” each time. In addition, the Potency result in [9] was “inactive”.

As for `O=P1(NCCCl)OCCCN1CCCl` (stereo not drawn), the Z-AUC was 0.293 (inactive) in assay [1], -0.297 in assay [1] (setting [11]) and -0.293 in assay [1] (measured here: PEO4 Z-AUC). For the same compound, the activity, negative = inhibition in assay [2] (at 12.8 µM (top of the series), parasite line A) was -2.67% (inactive); in assay [2] (at 12.8 µM (top of the series), parasite line B), 0.405% (inactive). For the same compound, the Potency result in assay [3], in assay [4], in assay [5], in assay [6], in assay [7] and in assay [8] was “inactive” throughout. The Potency result in assay [9] is “inactive”.

In the case of `N[C@@H](Cc1ccc(N(CCCl)CCCl)cc1)C(=O)O`, the Z-AUC in assay [1] is -0.14 (inactive); in [1] (setting [11]) it was -0.257; in [1] (measured here: PEO4 Z-AUC) it was -0.0487. Further, in assay [4], the Potency was 11.2 µM (active).

In the case of `Cn1c(CCCC(=O)O)nc2cc(N(CCCl)CCCl)ccc21`, the Z-AUC was 2 (inactive) in [1], 1.56 in assay [1] (setting [11]) and 2.09 in assay [1] (measured here: PEO4 Z-AUC). Besides, the activity, negative = inhibition is -26.2% (inactive) in assay [2] (setting [12]) and 3.04% (inactive) in assay [2] (setting [13]). In addition, the Potency result in assay [3], in [5], in [6], in [7], in assay [8] and in assay [9] was “inactive” each time.

In the case of `O=C1CC[C@@]2(O)[C@H]3Cc4ccc(O)c5c4[C@@]2(CCN3CC2CC2)[C@H]1O5`, the Z-AUC was -0.771 (inactive) in assay [1], -0.291 in assay [1] (setting [11]) and -0.633 in assay [1] (measured here: PEO4 Z-AUC).
